Measurements from PubChem BioAssay AID1259416 (Broad Institute, 2018).
Several values for one entry are separate records, joined by “and”; a condition that tells them apart may be missing. Equal values may be shown once. Among all 69,000 compounds or so, about 2,600 (3.8%) were called active. The sample holds actives, similar compounds and a random draw of the others, so the mix is not that of the screen. No stated cut-off is given here; in the data, active means activity change below about -70% (passing the limit was not always enough); inconclusive means no clear call, values can overlap the other calls. The source holds several records for some structures; these can differ, active in one and inactive in another.

Test: inhibitors of Toxoplasma growth in IFN-γ-primed hosts – cell-based, primary screen (AID 1259416);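 further: host cells are HeLa cells infected with Toxoplasma gondii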
Conditions: Toxoplasma gondii growth in IFN-gamma-treated host cells; stronger effect = lower value; concentration not given here

| Compound | activity change, negative = inhibition |
| --- | --- |
| c1cncc(-c2nc3c(c(NCCC4CCOC4)n2)CCNC3)c1 (centres undefined) | -9.13% (inactive) |
| Cc1nc(-c2cccnc2)sc1C(=O)N(CCN(C)C)Cc1ccc2c(c1)OCO2 | -47.1% (inactive) |
| Cc1ccc(Nc2nc(C(=O)Nc3ccc(Cl)cc3F)nc3ccccc23)cc1 | 4.67% (inactive) |
| O=C(NCCc1csc(-c2ccccc2)n1)c1ccccc1F | 455% (inactive) |
| CC(C)CN1CCC2(C=C(C(=O)N(C)C)c3ccccc32)CC1 | -81.7% (active) |
| COc1cccc(NC(=O)Nc2ccc3c(c2)C(=O)N(C)C[C@@H](OC)[C@H](C)CN(CC2CC2)[C@H](C)CO3)c1 | 63.1% (inactive) |
| CNC(=O)c1sc2ccccc2c1C1CCC(CNS(=O)(=O)c2cnn(C)c2)CC1 (centres undefined) | -10.6% (inactive) |
| CC(C)(C)c1nc(-c2cccc(NS(=O)(=O)c3c(F)cccc3F)c2F)c(-c2ccnc(N)n2)s1 | -83.7% (active) |
| CC(=O)c1cnc2ccc(-c3cc(Cl)c(O)c(Cl)c3)nc2c1NC1CCC(CN(C)C)CC1 (centres undefined) | -75.6% (active) |
| COc1cc(OC)c(Nc2nc(-c3nnc(-c4ccccc4)o3)nc3ccccc23)cc1Cl | 268% (inactive) |
| O=C(Oc1ccc(Cl)cc1)c1snnc1-c1ccccc1 | -78% (active) |
| Cc1cc(C)cc(C(=O)Nc2ccc(-c3nc(Cn4cc(C)cn4)c(C)o3)cc2)c1 | 2.92% (inactive) |
| COc1cc(COC2CN(C(=O)c3csc(SC)n3)CC(=O)N(C(C)C)C2)cc(OC)c1 (centres undefined) | -6.26% (inactive) |
| C[C@H](CO)N1C[C@H](C)[C@H](CN(C)Cc2ccncc2)Oc2ccc(NS(=O)(=O)c3ccc(F)cc3)cc2CC1=O | 33.3% (inactive) |
| COCC(=O)N1CCC(N(C)Cc2ccccc2)CC1C(=O)O (centres undefined) | 3.74% (inactive) |
| O=C1NCC(CN2CCOc3c(O)cc(-c4csc5ccccc45)cc3C2)O1 (centres undefined) | -76.2% (active) |
| CCCCCCCCCc1ccc(OCCOCCOCCOCCOCCOCCOCCOCCOCCO)cc1 | -80.7% (active) |
| C/C=C/c1ccccc1[C@@H]1[C@@H](CO)N(C(=O)CN2CCOCC2)[C@H]1C#N | 18.7% (inactive) |
| NCC(=O)CCC(=O)OCc1ccccc1 | 9.17% (inactive) |
| O=C(Cn1ncc2c(N3CCN(c4ccccn4)CC3)ncnc21)Nc1cc(F)ccc1F | -34% (inactive) |
| Cc1ccc(O)c(CCc2ccccc2)n1 | 8.51% (inactive) and 1.67% (inactive) |

| Compound | activity change, negative = inhibition |
| --- | --- |
| C[C@@H]1CN([C@@H](C)CO)C(=O)c2cc(NS(C)(=O)=O)ccc2O[C@@H]1CN(C)C | -0.62% (inactive) |
| Cc1nn(C)c2c1C(c1cc(F)ccc1-n1cccn1)CC(=O)N2 (centres undefined) | -37.8% (inactive) |
| CN(Cc1cccnc1)C1COC2(CCN(Cc3cccs3)CC2)C1 (centres undefined) | 1.79% (inactive) |
| Cc1nc2nc(Cc3ccc(Cl)cc3)[nH]n2c(=O)c1Cc1ccccc1 | 4.81% (inactive) |
| C[C@H]1CN([C@@H](C)CO)C(=O)CCCn2cc(nn2)CO[C@@H]1CN(C)S(=O)(=O)c1cccc(C#N)c1 | 24.6% (inactive) |
| C[C@@H]1CN([C@H](C)CO)C(=O)c2cc(NS(=O)(=O)c3cccs3)ccc2O[C@@H](C)CCCCO[C@@H]1CN(C)C(=O)c1ccncc1 | 14.1% (inactive) |
| COc1ccc(C(=O)N2CC(C(=O)N3CCOCC3)C3(CCOCC3)C2)cc1 (centres undefined) | 2.42% (inactive) |
| O=C(c1cccs1)N1CCn2c(Cn3cccn3)cnc2C1 | 3.34% (inactive) |
| Cc1cccc(C(=O)N2CCC3(CC2)CC(CC(=O)NCC2CC2)c2ccccc2O3)n1 (centres undefined) | 0.492% (inactive) |
| CCC(NC(=O)CCNC(=O)c1ccccc1F)c1cccs1 (centres undefined) | 98.8% (inactive) |
| CC(=O)N1CCC(c2cc3c(ncn3C(C)C)c(-c3ccccc3)n2)CC1 | -106% (active) |
| C[C@@H]1CCCCO[C@@H](CN(C)Cc2ccncc2)[C@H](C)CN([C@H](C)CO)C(=O)c2cc(NC(=O)Cc3ccccc3)ccc2O1 | 318% (inactive) |
| N#Cc1ccc(-c2ccc([C@@H]3[C@H]4CNC[C@@H]3N4Cc3ccc4c(c3)OCO4)cc2)cc1 | -70.6% (active) |
| Cc1ccsc1-c1cn(CC2(Cn3ccnc3C)CC2)nn1 | 8.54% (inactive) |
| COCc1nnn2c1CN(Cc1ccc(C)s1)CCC2 | -49.3% (inactive) |
| COC(=O)Nc1nc2ccc(Sc3ccccc3)cc2[nH]1 | -69.1% (inactive) and 7.35% (inactive) and -78% (active) |
| CC(C)(C)CN1CC2CN(C(=O)Nc3ccccc3)CC21 (centres undefined) | -37.8% (inactive) |
| CN(C)C(=O)c1cccc(-c2ccccc2[C@@H]2[C@@H](CO)N(C(=O)C3CCCCC3)[C@H]2C#N)c1 | -9.68% (inactive) |
| Cc1nc2cc(C(=O)NC3(c4ccc5c(c4)OCO5)CCCC3)ccc2s1 | -5.47% (inactive) |
| C[C@@H]1CN([C@H](C)CO)C(=O)c2cc(NC(=O)NC3CCCCC3)ccc2O[C@@H](C)CCCCO[C@H]1CN(C)S(C)(=O)=O | -35.8% (inactive) |
| CNC[C@@H]1OCCCC[C@H](C)Oc2ccc(NS(=O)(=O)c3ccc(F)cc3)cc2C(=O)N([C@@H](C)CO)C[C@@H]1C | 41.1% (inactive) |

| Compound | activity change, negative = inhibition |
| --- | --- |
| C[C@H]1CN([C@@H](C)CO)C(=O)CCCn2cc(nn2)CO[C@@H]1CN(C)S(=O)(=O)c1ccc(-n2cccn2)cc1 | -30.5% (inactive) |
| Cc1ccc2cc(CN(c3ccc(C)c(C)c3)S(C)(=O)=O)c(=O)[nH]c2c1 | -50.6% (inactive) |
| Cc1nn(C)cc1-c1c(-c2ccccc2)ncn1CCNC(=O)c1ccncc1 | -3.05% (inactive) |
| COc1ccc(-c2cccc(-c3nnc(C)s3)c2)c(OC)c1 | -81.9% (active) |
| COc1ccc(OC)c(C(=O)c2ccc(Cl)cc2)c1 | 36.6% (inactive) |
| O=C(Nc1ccc(C(F)(F)F)cn1)Nc1ccc(-c2ccccc2)s1 | -27.9% (inactive) |
| CCN(CC)C(=O)[C@@H]1C[C@H](N)CN1C(=O)Cc1ccc(F)c(C)c1 | 3.3% (inactive) |
| CC[C@]1(O)C[C@@H]2CN(CCc3c([nH]c4ccccc34)[C@@](C(=O)OC)(c3cc4c(cc3OC)N(C)[C@H]3[C@@](O)(C(=O)OC)[C@H](OC(C)=O)[C@]5(CC)C=CCN6CC[C@]43[C@@H]65)C2)C1 | -97.6% (active) |
| Cc1noc(C)c1CN1CC2C[C@H](C(=O)NCCN(C)C)N(C)C2C1 (some centres undefined) | -7.4% (inactive) |
| Cn1cc(C(CNC(=O)Nc2cccc(F)c2)c2cccnc2)c2ccccc21 (centres undefined) | 27% (inactive) |
| Nc1cc(C(F)(F)F)c(-c2cc(N3CCOCC3)nc(N3CCOCC3)n2)cn1 | -74.6% (active) |
| CN(C)S(=O)(=O)c1ccc2c(c1)cc(C(=O)NCCC1=CCCCC1)n2Cc1ccncc1 | -54.8% (inactive) |
| COc1cc(-c2nc(CN3[C@@H]4CC[C@H]3CNC(=O)C4)c(C)o2)cc2c1OCO2 | -3.36% (inactive) |
| O=C(CN1CCN(c2ccccn2)CC1)Nc1ccc(Br)cc1 | -9% (inactive) |
| OCCn1c(-c2ccc(-c3ccn[nH]3)cc2)nc2ccccc21 | 92.2% (inactive) |
| CCOc1ccccc1NC(=O)C(=O)NCCc1csc(-c2cccc(F)c2)n1 | -13.3% (inactive) |
| CC1=C(C(=O)NCCCN2CC(C)CC(C)C2)C2(CCN(Cc3ccccc3)CC2)OC1=O (centres undefined) | -65.1% (inactive) |
| Cc1ccsc1CNc1cccc(C(=O)N(C)Cc2snnc2C)c1 | -4.49% (inactive) |
| CC1CCCN(C(=O)CCNc2c(-c3ccc(F)cc3)nc3cnccn23)C1 (centres undefined) | 229% (inactive) |
| CCOC(=O)N1CCC(NCc2ccccc2-n2ccnc2C)CC1 | 4.98% (inactive) |
| O=C(Nc1nc(-c2ccc(Br)cc2)cs1)c1c(O)c2ccccc2[nH]c1=O | 8.75% (inactive) |

| Compound | activity change, negative = inhibition |
| --- | --- |
| Cc1ccc(C2(O)CCN(C(=O)c3noc(C)c3CO)CC2)nc1 | -2.58% (inactive) |
| COc1ccc(-c2nc(C)c(CCNC(=O)C(=O)Nc3cccc(OC)c3)s2)cc1 | 487% (inactive) |
| CCC(C)N(Cc1ccncc1)C(=O)Cc1nc(C)sc1C (centres undefined) | 46% (inactive) |
| CN(C(=O)Nc1ccc(Cl)cc1)n1cnc2ccccc2c1=O | -50.7% (inactive) |
| O=C(CCn1nnc2ccccc21)N1CCCC(c2ccn[nH]2)C1 (centres undefined) | 2.46% (inactive) |
| O=C(CCCn1cnnn1)N1CCc2onc(-c3cccc(F)c3)c2C1 | -6.14% (inactive) |
| CC(C)c1cc(C2CCN(C(=O)Cc3c[nH]c4ccccc34)CC2)[nH]n1 | 5.9% (inactive) |
| OC(Cn1cnc(-c2ccccc2)c1-c1ccccc1)Cn1c2ccccc2c2ccccc21 (centres undefined) | -85.9% (active) |
| Cn1ccnc1-c1c(-c2ccccc2)ncn1CC(O)Cc1ccccc1 (centres undefined) | -0.253% (inactive) |
| Cn1cc(-c2ccncc2)c(-c2ccc(OCc3ccc4ccccc4n3)cc2)n1 | -77.6% (active) |
| Cc1nc(SCC(=O)Nc2cccc(C(F)(F)F)c2)oc1C | 21% (inactive) |
| CC1CCCCC12NC(=O)N(CC(=O)N1CCN(Cc3ccccn3)CC1)C2=O (centres undefined) | 13.9% (inactive) |
| O=C(Cc1ccccn1)N1[C@@H]2CNc3ccccc3[C@@H]2[C@@H]1CO | 1.07% (inactive) |
| Cc1ccc(NC(=O)CN2C(=O)CCc3cc(S(=O)(=O)N4CCCCC4C)ccc32)cc1N(C)C (centres undefined) | -103% (active) |
| CCOC(=O)c1cccnc1-c1ccc(OC)nc1 | 14.5% (inactive) |
| CCCC(=O)Nc1ccc2c(c1)OC[C@@H](C)N(CC1CCOCC1)C[C@H](C)[C@H](OC)CN(C)C2=O | -83.2% (active) |
| C=CCN(Cc1ccccc1Cl)C(=O)c1ccc(CN(C)C)o1 | -46.3% (inactive) |
| Cc1[nH]c(/C=C2\C(=O)Nc3ccc(S(=O)(=O)Cc4c(Cl)cccc4Cl)cc32)c(C)c1C(=O)N1CCC[C@@H]1CN1CCCC1 | -79.5% (active) and -88.9% (active) and -63.2% (inactive) |
| C[C@@H]1CCCCO[C@H](CN(C)Cc2ccc3c(c2)OCO3)[C@H](C)CN([C@@H](C)CO)C(=O)c2cc(NS(=O)(=O)c3cn(C)cn3)ccc2O1 | 11.5% (inactive) |
| Cc1noc(C)c1S(=O)(=O)N(C)C[C@@H]1OCCCC[C@H](C)Oc2ccc(NC(=O)CCC(F)(F)F)cc2C(=O)N([C@H](C)CO)C[C@H]1C | 94.9% (inactive) |
| CCCC1CCC(c2ccc(-c3ccc(CC)cn3)cc2F)CC1 (centres undefined) | -76% (active) |
